PI4K2A block = PI4K2A (human) kinase inhibition; Q9BTU6; purified PI4K2A, ADP-Glo luminescence, 1 h; hits give low values; activity change, negative = inhibition, % at 76.9 µM; hit rate 0.13% among 420,000; in the data active = activity change below about -50%; inconclusive = mostly about -30% to -49%;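 note: -100% = wells without enzyme as full effect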
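In this quantitative HTS, ADP production by PI4K2A was quantified luminescently after 1 h at ambient temperature; 100 microM adenosine served as plate-quality control.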
Pol iota inh = DNA polymerase iota (human) inhibition. Q9UNA4. Pol iota fluorescent replication assay, 10 min. Potency, µM (series often up to 115 µM), inactives show top-dose activity, negative = inhibition, actives largely listed as inhibitors. hit rate 1% among 390,000. AID 588590; note: potency is the fitted concentration of half-maximal effect
Target sequence (Q9UNA4 whole entry, looked up): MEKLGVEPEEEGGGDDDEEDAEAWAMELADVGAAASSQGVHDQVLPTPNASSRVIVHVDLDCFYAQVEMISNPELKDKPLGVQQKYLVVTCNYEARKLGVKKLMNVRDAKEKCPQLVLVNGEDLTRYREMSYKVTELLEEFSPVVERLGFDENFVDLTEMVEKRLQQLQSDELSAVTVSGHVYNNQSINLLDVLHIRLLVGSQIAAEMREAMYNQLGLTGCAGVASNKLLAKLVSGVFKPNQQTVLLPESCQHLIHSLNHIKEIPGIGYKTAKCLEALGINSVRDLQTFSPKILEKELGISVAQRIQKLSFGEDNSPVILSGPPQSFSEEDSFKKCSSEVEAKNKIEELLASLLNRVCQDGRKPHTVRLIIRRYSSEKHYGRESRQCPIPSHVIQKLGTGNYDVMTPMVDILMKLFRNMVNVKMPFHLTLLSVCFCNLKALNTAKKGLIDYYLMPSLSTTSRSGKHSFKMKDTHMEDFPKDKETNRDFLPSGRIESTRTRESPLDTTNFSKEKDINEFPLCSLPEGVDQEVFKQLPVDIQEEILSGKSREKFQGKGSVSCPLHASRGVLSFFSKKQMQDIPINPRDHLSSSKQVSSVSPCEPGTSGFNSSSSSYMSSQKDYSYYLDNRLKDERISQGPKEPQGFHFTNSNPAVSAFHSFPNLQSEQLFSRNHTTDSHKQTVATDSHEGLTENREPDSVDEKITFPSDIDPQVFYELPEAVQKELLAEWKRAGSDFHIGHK
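Fluorescent replication assay read twice, at 0 min and 10 min after adding 50 nM (final) substrate. Enzyme (10 nM) and compounds were first incubated 15 min at room temperature; enzyme-free buffer wells were negative controls.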
PI5P4K alpha inh = blocks human PI5P4K alpha kinase activity. max response, %. AID 652105. hit rate 1.2% among 330,000. PI5P4Kalpha enzyme, ADP-Glo luminescence, 60 min; hits give low values; active = max response of -50% or lower; inconclusive = between -30% and -50%; inactive = -30% or higher; note: value at the top dose of about 77 µM; % is set by controls: 0 for no effect and ±100 for the full control effect
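Human PI5P4Kalpha with substrate in 0.038 M HEPES pH 7.4, 0.28 mM EGTA, 0.1% CHAPS, 5% DMSO; reaction started with 5 microM ATP (final), 60 min at room temperature. ADP formed read by ADP-Glo luminescence.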
Pol kappa inh = inhibitors of human DNA polymerase kappa; Potency, µM (highest dose often 107 µM), inactives show at the top dose activity, negative = inhibition, actives largely listed as inhibitors; Q9UBT6; purified Pol kappa, fluorescent DNA synthesis assay, 10 min; hit rate 0.53% among 400,000; note: potency is the fitted concentration of half-maximal effect; % is set by controls: 0 for no effect and ±100 for the full control effect
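Kinetic fluorescence readout at 0 and 10 min followed reaction start with substrate at 50 nM final. Beforehand, enzyme (10 nM Pol kappa) stood 15 min with compound at room temperature; buffer-only wells were negative controls.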
Pol eta inh = DNA polymerase eta (human) inhibition. Q9Y253. recombinant Pol eta, fluorescent DNA replication assay. Potency, µM (series often up to 114 µM), for inactives: top-dose activity change, negative = inhibition, most hits filed as inhibitors. hit rate 1.2% among 390,000; note: potency is the fitted concentration of half-maximal effect; % is set by controls: 0 for no effect and ±100 for the full control effect
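Fluorescent replication assay: 50 nM final substrate added after a 15 min room-temperature compound preincubation with 10 nM enzyme. Signal taken at 0 min and again at 10 min.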
Pol beta inh = blocks human DNA polymerase beta activity; Potency, µM (series often up to 114 µM), for inactives: at the top dose activity change, negative = inhibition, actives largely listed as inhibitors; hit rate 1.3% among 340,000; P06746; Pol beta primer extension/strand displacement, fluorescence kinetic; note: potency is the fitted concentration of half-maximal effect; % is set by controls: 0 for no effect and ±100 for the full control effect
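Kinetic readout of DNA synthesis with strand displacement by Pol beta. Compound and 10 nM enzyme sit 15 min at room temperature; 50 nM substrate starts the reaction, read immediately and at 10 min.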
ADP-Glo interf = interferes with ADP-Glo detection without enzyme present; AID 743285; 1,100 tested, under 10 active; shares compounds with PI5P4K alpha inh; ADP-Glo detection counter-screen, luciferase luminescence, no enzyme; Potency, µM (titrated, usually from 76.9 µM), for inactives: at the top dose activity change, negative = inhibition, hits mostly inhibitors
Starred values were filed as active, the others as inactive; i = inactive; ? = inconclusive; · = no result given; [ ] = another dose, or the depositor's remark. This is a sample that favours compounds with a hit; in the whole collection about 2.8% have one here. Unless noted, calls come from the whole dose curve; as a rule, active = well fitted curve in the direction sought with a large enough effect; inconclusive = small, poorly fitted or top-dose-only effect, or another doubt; inactive = no such curve, though single readings can be large; an effect the other way counts as inactive or inconclusive.

SMILES	PI4K2A block	Pol iota inh	PI5P4K alpha inh	Pol kappa inh	Pol eta inh	Pol beta inh	ADP-Glo interf
COC(=O)Nc1ccc(S(=O)(=O)N2CCCCC2C(=O)NCc2ccco2)cc1 (stereo not drawn)	-1.3	?	0.7	8.6%	-1.9%	16.8%	·
CCN1CCN(Cc2ccc(NC(=O)c3ccc(C)c(NC(=O)c4csc(-c5ccncc5)n4)c3)cc2C(F)(F)F)CC1	-0.8	?	-64.9*	15.2%	-16.6%	?	4.2%
COc1ccccc1CC(=O)NO	·	18.5%	·	-3.9%	·	·	·
Cc1ccc(-n2c(=O)[nH]c3sc4c(c3c2=O)CCCC4)cc1	-0.1	10.1%	·	2.7%	-14.1%	8.4%	·
CC(=O)c1cccc(NC(=O)c2cc(-c3ccco3)nc3ccccc23)c1	-1.5	?	-50.8*	-29.9%	2.5%	?	4.4%
CCOc1ccc(NC(=O)c2ccc(-c3nc(COc4ccccc4)c(C)o3)cc2)cc1	1.3	2.9%	·	-6.5%	-3.8%	29.9%	·
COC(=O)CN1C(=O)CSc2ccc(S(=O)(=O)Nc3ccc(C(C)=O)cc3)cc21	-5.7	-6.0%	·	-6.7%[60.1 µM]	-3.5%	2.6%	·
Cc1ccc(C)c2[nH]c(=O)c(CCNC(=O)c3ccc(S(=O)(=O)N4CCOCC4)cc3)cc12	1.7	7.0%	-56.8*	1.4%	-12.3%	?	-7.1%
C[C@@H]1CCCCO[C@@H](CN(C)C(=O)CCCN(C)C)[C@@H](C)CN([C@H](C)CO)C(=O)c2cc(N(C)C)ccc2O1	3.6	·	-2.7	·	·	·	·
Cc1ccc(S(=O)(=O)CCC(=O)NCc2ccccc2)cc1	0.8	182.0%	4.2	-1.5%	-17.6%	13.2%	·
O=C(NNC(=O)c1cc(-c2ccco2)nc2ccccc12)c1ccccc1	-1.1	?	-23.3	-31.5%	-7.2%	?	·
O=C(CSc1nc2[nH]c(=O)cc(O)c2s1)Nc1ccc(Br)cc1	-1.5	?	-52.1*	-2.9%	-24.3%	·	-1.2%
CC(=O)NN1C(=O)c2ccc(Oc3ccc([N+](=O)[O-])cc3)cc2C1=O	1.2	69.0%	·	-14.8%	0.6%	17.2%	·
COc1c(OC2OC(C(=O)O)C(O)C(O)C2O)cc(O)c2c(=O)cc(-c3ccccc3)oc12 (stereo not drawn)	1.0	-9.1%	-3.7	-33.0%	-9.5%	19.3%	·
O=S(=O)(O)c1ccc(Cl)c(Cl)c1	5.2	7.3%	-4.6	-8.8%	-15.8%	·	·
COC(=O)CSc1nc(C)cc(C)n1	-1.7	44.5%	-67.3*	-12.3%	0.9%	-10.8%	-6.9%
Cc1ccccc1C(=O)NC1CCCCN(Cc2cccc(Cl)c2)C1=O (stereo not drawn)	-0.3	·	·	·	·	·	·
CCOc1ccc(-c2nc(SCC(=O)c3ccccc3)n[nH]2)cc1	-3.4	-11.5%	·	-9.6%	-8.6%	1.6%	·
CCCn1c(=O)c2[nH]c(-c3ccc(S(=O)(=O)O)cc3)nc2n(CCC)c1=O	-0.8	-5.4%	-82.0*	6.1%[60.1 µM]	-3.7%	6.0%[57.1 µM]	-2.1%
O=C(NC1CCCC1)C(c1ccncc1)N(C(=O)c1csnn1)c1ccccc1F (stereo not drawn)	-0.6	52.8%	-51.6*	6.7%	-19.9%	13.9%	9.7%
O=C(Nc1cccc(Cl)c1)N1CCCC1	-6.0	33.2%	-53.4*	-2.6%	-3.4%	23.4%	-2.3%
Nc1nc(N)c2cc(S(=O)(=O)c3cccc(C(F)(F)F)c3)ccc2n1	0.0	·	-54.1*	·	?	·	-8.5%
O=C(Nc1ccsc1C(=O)O)c1cccc(C(F)(F)F)c1	-0.4	-5.4%	-58.4*	-3.6%	6.0%	8.8%	1.8%
Nn1c(SCc2c(Cl)cccc2Cl)nnc1-c1n[nH]c2c1CCC2	1.7	·	·	·	·	·	·
COc1ccc(CCNC(=O)Cn2c(=O)cc(C(F)(F)F)c3c(C)nn(C)c32)cc1OC	-0.8	7.9%	·	0.0%	-10.6%	34.9%	·
SMILES	PI4K2A block	Pol iota inh	PI5P4K alpha inh	Pol kappa inh	Pol eta inh	Pol beta inh	ADP-Glo interf
Cc1cc(C)c(NC(=O)OCCN2CCOCC2)c(C)c1	-9.9	?	-63.2*	-3.3%	-13.8%	0.4%	-0.1%
CCNC(=O)c1ccccc1SCC(=O)Nc1ccc(F)cc1	-0.8	78.6%	-67.6*	0.0%	-2.6%	2.5%	2.2%
COc1ccc(CC(=O)NCC(=O)NC(Cc2ccccc2)C(=O)O)cc1 (stereo not drawn)	0.3	i	-65.4*	?	-19.2%	-18.3%	-1.4%
COC(=O)c1ccc(C)c(NC(=O)CCSc2ccc(Cl)cc2)c1	7.2	16.1%	0.7	-16.0%	-4.5%	32.8%	·
O/C(=C\c1nc2ccccc2nc1/C=C(\O)c1ccccc1)c1ccccc1	-4.9	30.5%	-6.2	0.0%	-1.3%	-11.1%	·
C=CCn1c(SCC(=O)Nc2c(C)n(C)n(-c3ccccc3)c2=O)nc2scc(-c3ccccc3)c2c1=O	2.1	10.5%	5.0	-19.6%	8.2%	2.6%	·
C=CC[C@@H]1NN2C(=O)[C@@H](CCc3ccccc3)[C@@H]3c4ccccc4C=NN3[C@@H]2c2ccccc21	0.7	·	·	·	·	·	·
Cc1cccc(NC(=O)CSc2nc3[nH]c(=O)cc(O)c3s2)c1	-4.3	?	-52.7*	-5.3%	?	·	6.3%
CCOC(=O)c1ccc(N2C(=O)CC(C(=O)OC)=C2C)cc1	13.1	22.1%	-6.3	2.3%	-13.0%	6.3%	·
COc1cc(C)c(/C=C/C(C)=C/C=C/C(C)=C/C(=O)O)c(C)c1C	-1.8	-17.2%	49.5	-24.9%	?	·	·
CS(=O)(=O)c1nc([N+](=O)[O-])nn1CCCc1ccccc1	13.3	10.4%	-1.5	-8.4%	-16.6%	·	·
Cc1cc(NC(=O)CSc2ncnc3sccc23)no1	-4.5	-0.1%	-0.5	-1.5%	-7.4%	10.7%	·
O=C(O)c1ccc(Cl)c(S(=O)(=O)Nc2ccc3[nH]c(=O)[nH]c3c2)c1	0.2	?	-64.8*	?	?	3.55µM*	4.8%
CCN(CC(=O)Nc1ccc(OC)cc1)C(=O)c1ccc([N+](=O)[O-])cc1	-2.8	19.3%	-64.2*	-6.8%	3.6%	3.1%	3.0%
COc1ccc(N2CC(O)=C(c3nc(-c4ccccc4)cs3)C2=N)cc1	-1.9	?	-53.2*	5.3%	11.6%	14.8%	-2.2%
COc1cc(/C=C/C(=O)OCC(=O)Nc2ccc([N+](=O)[O-])cc2)ccc1O	1.1	-19.0%	-7.8	-12.4%	-2.2%	3.0%	·
CCOc1ccccc1NC(=O)c1c(NC(=O)Cc2ccccc2)sc2c1CCCC2	1.4	29.2%	·	3.4%	-19.1%	16.0%	·
Cc1ccccc1NC(=O)CSc1nc2[nH]c(=O)cc(O)c2s1	-1.1	?	-62.0*	-10.8%	?	·	-9.8%
CC(C)(C)NC(=O)C(c1cccc2ccccc12)n1c(=O)c(-c2ccccc2)nc2ccccc21 (stereo not drawn)	-0.3	·	3.0	·	·	·	·

Screens as filed in PubChem.
